Records with an inconclusive call do not appear. Entries that show only a call come without a potency. The source made the active and inactive calls. Unless noted, calls follow the shape of the dose curve; as a rule, active = well fitted curve in the direction sought with a large enough effect; inconclusive = small, poorly fitted or top-dose-only effect, or another doubt; inactive = no such curve, though single readings can be large; an effect the other way counts as inactive or inconclusive.
Legend:
[1] = UWB1.289 Cancer Cell Toxicity qHTS against the NCATS CANVASS Library (AID 1347347); also: nearly all actives have a fitted effect of over 60% in size; also: potency is read from the fitted curve at half-maximal effect
Procedure, shortened: (§1)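 Following a 4 h pre-incubation of 1000 seeded cells, compounds were pinned in an 11-pnt dilution series and left for 72 h; viability then came from CellTiter-Glo.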

[2] = Panc-1005 Cancer Cell Toxicity qHTS against the NCATS CANVASS Library (AID 1347349); also: series mostly up to about 38 µM; nearly all actives have a fitted effect of over 60% in size
Procedure, shortened: as §1

[3] = SW1088 Cancer Cell Toxicity qHTS against the NCATS CANVASS Library (AID 1347350); also: nearly all actives have a fitted effect of over 75% in size; also: potency is read from the fitted curve at half-maximal effect
Procedure, shortened: as §1

[4] = COV-362 Cancer Cell Toxicity qHTS against the NCATS CANVASS Library (AID 1347352); also: series mostly up to about 38 µM
Procedure, shortened: (§2)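 Toxicity was measured as CellTiter-Glo luminescence after 72 h exposure to an 11-point compound series. Compound was added to 1000 cells/well 4 h after seeding.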

[5] = A2780 Cisplatin Sensitive Ovarian Cancer Cell Toxicity qHTS against the NCATS CANVASS Library (AID 1347353); also: nearly all actives have a fitted effect of over 60% in size
Procedure, shortened: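 Cisplatin-sensitive A2780 ovarian cells (750/well) received compound in 11 concentrations, and were incubated 72 h at 37 °C. ATP content was measured by ATPLite luminescence; bortezomib served as control.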

[6] = UWB1.289-WTBRCA1 Cancer Cell Toxicity qHTS against the NCATS CANVASS Library (AID 1347354)
Procedure, shortened: as §2

[7] = KB-8-5-11 Cancer Cell Toxicity qHTS against the NCATS CANVASS Library (AID 1347364); also: series mostly up to about 46 µM; nearly all actives have a fitted effect of over 75% in size
Procedure, shortened: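 Viability read as CellTiter-Glo luminescence after 72 h at 37 °C, 5% CO2. 11-point compound series on 500 KB-8-5-11 cells/well in DMEM/10% FBS. Follow-up plating included 1 uM tariquidar in the medium.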

[8] = SDT Cancer Cell Toxicity qHTS against the NCATS CANVASS Library (AID 1347365);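 also: SDT canine glioma cells 500 per well in 1536 well plates; series mostly up to about 46 µM; nearly all actives have a fitted effect of over 60% in size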
Procedure, shortened: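 Cytotoxicity taken from CellTiterGlo ATP luminescence after 72 hr at 37C, 5% CO2. Canine glioma line SDT, 500 cells/well, treated at 11 concentrations; bortezomib dose series as control.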

[9] = G06 Cancer Cell Toxicity qHTS against the NCATS CANVASS Library (AID 1347368)
Procedure, shortened: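 Viability measured by CellTiterGlo ATP luminescence after 72 hr at 37C, 5% CO2. Canine G06 glioma cells plated at 500/well. Compounds tested as 11-point qHTS titrations.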

[10] = DH5-alpha competent E. coli microbial cell viability qHTS against the NCATS CANVASS Library (AID 1347377); conditions: outcome: dose series up to 46.1 µM unless noted
Procedure, shortened: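 Bacterial viability as ATP-dependent luminescence (BacTiter-Glo), read after overnight 37 °C exposure of DH5-alpha competent E. coli to compounds in 11-point titration.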

[11] = qHTS for Antimalaria activity screened against the NCATS CANVASS Library (AID 1347380);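 also: Plasmodium falciparum strain Dd2 asexual parasites grown in red blood cells; series mostly up to about 29 µM; nearly all actives have a fitted effect of over 40% in size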
Procedure, shortened: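 SYBR Green fluorescence at 485/535 nm was read 18 hr after lysis. This followed a 72 hr incubation at 37C in 5% O2, 5% CO2 of Dd2-infected erythrocytes (0.3% parasitemia, 2.5% final hematocrit) with compounds titrated over 11 concentrations.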

[12] = qHTS for activators of Nrf2/ARE signaling pathway screened against the NCATS CANVASS Library (AID 1347391); also: nearly all actives have a fitted effect of over 60% in size
Procedure, shortened: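 Eleven-point qHTS, 16 h treatment of HepG2 cells carrying an ARE-driven beta-lactamase reporter; CCF4 ratio read (405 nm excitation, 460 and 530 nm emission), with CellTiter-Glo ATP luminescence for viability.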

[13] = Vero-766 cells viability qHTS against the NCATS CANVASS Library: Counterscreen for Zika virus inhibition assay (AID 1347394)
Procedure, shortened: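 Uninfected Vero 766 (African green monkey) cells, 1000/well, attached overnight, then exposed 72 h at 37C to compounds (11-point qHTS). Viability read by CellTiter-Glo luminescence; media-only wells served as 100% inhibition.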

[14] = HPAF-II 12hr Apoptosis Induction qHTS against the NCATS CANVASS Library (AID 1347358)
Procedure, shortened: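 Caspase-3/7 activation by DEVD-substrate luminescence (Caspase-Glo 3/7, 15 min, room temperature) after a 12-hour compound exposure in 11 concentrations, of HPAF-II pancreatic cells seeded at 500/well in DMEM with 10% FBS.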

[15] = HEK293 12hr Apoptosis Induction qHTS against the NCATS CANVASS Library (AID 1347361)
Procedure, shortened: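 Read-out: Caspase-Glo 3/7 luminescence (DEVD substrate), 15 min RT. Preceded by 12 h compound exposure of HEK293, 500 cells/well, 11-pt qHTS titration; doxorubicin titration as control.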

[16] = test system: NAD(P)H diaphorase (Clostridium kluyveri); assay: Diaphorse counterscreen qHTS: Assay Interference Panel against the NCATS CANVASS Library (AID 1347362)
Procedure, shortened: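 Counterscreen for coupling-enzyme interference: resorufin fluorescence from resazurin/NADH turnover, read after 5 min at room temperature. Compounds were tested over an 11-point series after 15 min dark preincubation with diaphorase in PBS-Tween.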

[17] = target: Luciferin 4-monooxygenase (Photinus pyralis) (UniProt P08659); assay: Firefly luciferase counterscreen qHTS: Assay Interference Panel against the NCATS CANVASS Library (AID 1347363); also: series mostly up to about 57 µM
Sequence of Luciferin 4-monooxygenase (Photinus pyralis) (P08659 whole entry, looked up): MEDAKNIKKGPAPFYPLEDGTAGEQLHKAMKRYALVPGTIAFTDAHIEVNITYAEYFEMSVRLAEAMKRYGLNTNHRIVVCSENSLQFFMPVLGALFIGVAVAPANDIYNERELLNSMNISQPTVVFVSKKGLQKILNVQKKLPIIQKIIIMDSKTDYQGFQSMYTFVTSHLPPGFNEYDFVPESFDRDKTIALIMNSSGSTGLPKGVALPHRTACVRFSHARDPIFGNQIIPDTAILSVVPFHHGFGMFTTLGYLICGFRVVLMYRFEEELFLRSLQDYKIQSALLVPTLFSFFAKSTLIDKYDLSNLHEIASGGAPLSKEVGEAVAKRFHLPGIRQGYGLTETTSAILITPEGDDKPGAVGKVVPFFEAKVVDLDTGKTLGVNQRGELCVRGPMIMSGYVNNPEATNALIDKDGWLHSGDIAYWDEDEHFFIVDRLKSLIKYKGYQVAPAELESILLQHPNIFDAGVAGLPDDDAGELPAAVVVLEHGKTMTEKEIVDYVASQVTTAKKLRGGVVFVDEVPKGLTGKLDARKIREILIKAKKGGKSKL
Procedure, shortened: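 Luminescence inhibition readout: compounds (11-point qHTS) sat 15 min at room temperature with substrate mix (0.013 mM luciferin and ATP), then firefly luciferase was added and signal read 5 min later.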

[18] = target: Cytochrome P450 1A2 (Homo sapiens) (UniProt P05177); assay: p450-cyp1a2 (AID 410; calls by dose curve; also: potency is read from the fitted curve at half-maximal effect)
Sequence of Cytochrome P450 1A2 (Homo sapiens) (P05177 whole entry, looked up): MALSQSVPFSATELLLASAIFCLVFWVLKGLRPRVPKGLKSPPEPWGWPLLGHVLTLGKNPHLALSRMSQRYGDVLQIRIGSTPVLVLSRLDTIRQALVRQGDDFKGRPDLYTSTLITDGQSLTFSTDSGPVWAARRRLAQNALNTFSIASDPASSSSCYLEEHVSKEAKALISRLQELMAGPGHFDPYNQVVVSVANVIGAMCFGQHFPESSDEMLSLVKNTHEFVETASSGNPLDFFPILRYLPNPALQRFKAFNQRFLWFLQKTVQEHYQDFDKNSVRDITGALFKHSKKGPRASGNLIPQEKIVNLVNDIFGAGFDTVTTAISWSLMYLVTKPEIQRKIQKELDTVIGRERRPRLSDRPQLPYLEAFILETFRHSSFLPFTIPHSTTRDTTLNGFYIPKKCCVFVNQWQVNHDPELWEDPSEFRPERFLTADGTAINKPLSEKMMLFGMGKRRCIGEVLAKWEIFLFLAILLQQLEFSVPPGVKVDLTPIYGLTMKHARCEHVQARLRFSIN
Procedure, shortened: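 Luminescent demethylation readout: Luciferin-ME (100uM, equal to Km) turned over by 20nM CYP1A2 for 60 min at room temperature after NADPH regeneration addition, following 10 min compound preincubation. Normalization used 57 uM furafylline as full inhibition.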

[19] = target: Mitogen-activated protein kinase 10 (Mus musculus) (UniProt Q61831); assay: JNK3 AlphaScreen Assay (AID 530; active = well fitted curve in either direction with a large enough effect, not every such curve was filed as active;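 also: kinase came from lysate of stimulated human HepG2 cells; signal reports phosphorylation of biotinylated GST-cJun 1-79 at Ser73 with 10 µM ATP; series mostly up to about 57 µM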)
Procedure, shortened: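 qHTS titrations with 15 min compound pre-incubation before adding ATP (10 uM final). Read-out: AlphaScreen of Ser73-phosphorylated biotin-GST-cJun using HepG2 lysate JNK3 activated by IL-1β and TNFα.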

[20] = target: 3',5'-cyclic-AMP phosphodiesterase 4B (Homo sapiens) (UniProt Q07343); assay: qHTS Assay for Inhibitors of PDE-IV (AID 607; active = well fitted activation curve with a large enough effect in the main read-out, with a control signal flat, not every such curve was filed as active)
Sequence of 3',5'-cyclic-AMP phosphodiesterase 4B (Homo sapiens) (Q07343 whole entry, looked up): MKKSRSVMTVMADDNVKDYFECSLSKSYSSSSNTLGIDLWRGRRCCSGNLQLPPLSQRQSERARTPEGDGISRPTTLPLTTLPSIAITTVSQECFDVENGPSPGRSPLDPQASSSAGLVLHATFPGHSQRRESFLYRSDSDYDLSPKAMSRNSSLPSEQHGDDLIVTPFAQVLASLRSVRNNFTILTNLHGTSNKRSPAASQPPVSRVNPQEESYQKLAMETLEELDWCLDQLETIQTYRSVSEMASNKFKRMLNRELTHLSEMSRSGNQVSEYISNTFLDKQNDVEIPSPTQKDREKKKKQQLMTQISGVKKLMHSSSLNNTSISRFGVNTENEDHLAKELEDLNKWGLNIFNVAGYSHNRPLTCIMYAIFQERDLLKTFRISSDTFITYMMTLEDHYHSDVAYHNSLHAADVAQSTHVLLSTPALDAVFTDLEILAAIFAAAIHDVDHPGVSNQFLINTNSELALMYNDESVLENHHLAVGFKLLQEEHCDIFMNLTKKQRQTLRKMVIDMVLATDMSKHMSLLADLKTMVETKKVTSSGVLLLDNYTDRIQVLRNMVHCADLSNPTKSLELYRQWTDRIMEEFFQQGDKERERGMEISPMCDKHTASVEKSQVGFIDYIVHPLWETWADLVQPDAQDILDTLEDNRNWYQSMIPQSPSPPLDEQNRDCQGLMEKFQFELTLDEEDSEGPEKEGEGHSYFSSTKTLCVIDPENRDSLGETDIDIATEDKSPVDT
Procedure, shortened: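 Live HEK293 cells with a modified cyclic nucleotide-gated (CNG) channel report intracellular cAMP via membrane-potential dye fluorescence (ex 535/em 590 nm). Endogenous PDE-IV was targeted. Compounds were tested at up to 22.9 uM final; RO 20-1724 100 uM served as control.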

With `C[C@@H]1O[C@@H](Oc2c(-c3ccc(O)cc3)oc3cc(O)cc(O)c3c2=O)[C@H](O)[C@H](O)[C@H]1O` the Potency [1] was “inactive”, the Potency [2] was “inactive” and the Potency [3] was “inactive”. The Potency [4] was “inactive”, the Potency [5] was “inactive” and the Potency [6] was “inactive”. The Potency [7] was “inactive”, the Potency [8] was “inactive” and the Potency [9] was “inactive”. The outcome [10] was “inactive”, the Potency [11] was “inactive” and the Potency [12] was “inactive”. For the same molecule, the Potency [13] was “inactive”.

With `C=C(C)[C@@H]1CC[C@]2(C)CC[C@]3(C)[C@H](CC[C@@H]4[C@@]5(C)CC[C@H](O)C(C)(C)[C@@H]5CC[C@]43C)[C@@H]12` the Potency [2] was “inactive”, the Potency [3] was “inactive” and the Potency [4] was “inactive”. For the same molecule, the Potency [5] was “inactive”, the Potency [6] was “inactive” and the Potency [14] was “inactive”. For the same molecule, the Potency [15] was “inactive”, the Potency [16] was “inactive” and the Potency [7] was “inactive”. The Potency [8] was “inactive”, the Potency [9] was “inactive” and the outcome [10] was “inactive”. For the same molecule, the Potency [11] was “inactive”, the Potency [12] was “inactive” and the Potency [13] was “inactive”.

In the case of `CC1(C)CC[C@]2(C(=O)O)CC[C@]3(C)C(=CC[C@@H]4[C@@]5(C)C[C@@H](O)[C@H](O)C(C)(C)[C@@H]5CC[C@]43C)[C@@H]2C1`, the Potency [1] is reported as 11.8 µM (active), the Potency [3] is reported as 14.9 µM (active) and the Potency [4] is reported as “inactive”. For the same molecule, the Potency [14] was “inactive”, the Potency [15] was “inactive” and the Potency [17] was “inactive”. For the same molecule, the Potency [8] was “inactive”, the Potency [9] was “inactive” and the outcome [10] was “inactive”. The Potency [12] was “inactive”.

With `COc1ccc(Cl)cc1N=Nc1ncc[nH]1` the Potency [18] was 0.631 µM (active) and the Potency [19] was “inactive”.

With `C=CCN1CCc2cc(O)c(O)cc2[C@H](c2ccccc2)C1` the Potency [18] was “inactive”, the Potency [19] was “inactive” and the Potency [20] was “inactive”.
